Values joined by “and” are separate entries in the source; they are usually repeats but may differ in a detail not shown here. Equal entries are not always repeated. About 83,000 compounds went through this panel and 20% of them were active in at least one assay; those are over-represented in the sample as a whole.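 Step 1: grow cells in 96-well plates. Step 2: add test compound at a single concentration. Step 3: incubate 48 h. Step 4: record percent growth.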 Active and inactive are the calls of the source. The calls were made as follows: active = growth percent below 10; inactive = the rest.

Test systems include SR leukemia; RPMI-8226 leukemia; OVCAR-8 ovarian; OVCAR-5 ovarian; OVCAR-4 ovarian; SK-OV-3 ovarian; IGROV1 ovarian; OVCAR-3 ovarian; HS 578T breast; NCI/ADR-RES ovarian.
Assay in all cases: NCI-60 one-dose screen, 48 h (100 = growth as untreated, 0 = no growth, -100 = all killed)
Conditions in all cases: 10 µM unless noted

Consider `Cn1c(-c2ccccc2)cc(=O)cc1-c1ccccc1`, for which the growth is 69.5% (inactive) in the assay with SR leukemia; 78.9% (inactive) in the assay on RPMI-8226 leukemia; 80.1% (inactive) in the assay on OVCAR-8 ovarian; 79.2% (inactive) with OVCAR-5 ovarian; 85.6% (inactive) with OVCAR-4 ovarian; 92.4% (inactive) with SK-OV-3 ovarian. Further, the growth in the assay with IGROV1 ovarian was 88% (inactive); in the assay with OVCAR-3 ovarian it was 122% (inactive); in the assay on HS 578T breast, 105% (inactive); in the assay with NCI/ADR-RES ovarian it was 82.2% (inactive).
Consider `COc1cc([C@@H]2c3cc4c(cc3[C@H](O)[C@H]3COC(=O)[C@@H]23)OCO4)cc(OC)c1OC`, for which the growth was 6.02% (active) and -8.59% (active) with SR leukemia; 25.8% (inactive) and -19.7% (active) in the assay with RPMI-8226 leukemia; 11.5% (inactive) and 18.9% (inactive) in the assay with OVCAR-8 ovarian; 24.3% (inactive) and 30.4% (inactive) in the assay on OVCAR-5 ovarian; 34.2% (inactive) and 35.6% (inactive) in the assay with OVCAR-4 ovarian; 33% (inactive) and 3.05% (active) in the assay on SK-OV-3 ovarian. Moreover, the growth in the assay on IGROV1 ovarian is -2.37% (active) and -41.6% (active); in the assay on OVCAR-3 ovarian, 29% (inactive) and -49.9% (active); with HS 578T breast, -47.7% (active); with NCI/ADR-RES ovarian, 5.58% (active) and -30.9% (active).
On to `COc1cc(NCCCCCNC(C)C)c2ncccc2c1`, for which the growth is 82.8% (inactive) and 133% (inactive) in the assay with SR leukemia; 107% (inactive) and 98.1% (inactive) with RPMI-8226 leukemia; 104% (inactive) and 89.6% (inactive) in the assay on OVCAR-8 ovarian; 95.2% (inactive) and 86.9% (inactive) with OVCAR-5 ovarian; 44.4% (inactive) and 45.7% (inactive) in the assay on OVCAR-4 ovarian; 84.3% (inactive) in the assay on SK-OV-3 ovarian. The growth with IGROV1 ovarian was 90.3% (inactive) and 60.4% (inactive); in the assay with OVCAR-3 ovarian it was 92% (inactive); in the assay with HS 578T breast it was 83.5% (inactive); with NCI/ADR-RES ovarian it was 91.5% (inactive) and 93.7% (inactive).
As to `C#CCOC(=O)C(N)CS` (centres undefined), the growth with SR leukemia was 102% (inactive); in the assay with RPMI-8226 leukemia, 102% (inactive); in the assay on OVCAR-8 ovarian it was 110% (inactive); in the assay on OVCAR-5 ovarian, 79.9% (inactive); in the assay with OVCAR-4 ovarian, 101% (inactive); with SK-OV-3 ovarian, 101% (inactive). Besides, the growth with IGROV1 ovarian was 104% (inactive); in the assay with OVCAR-3 ovarian, 103% (inactive); with HS 578T breast, 137% (inactive); with NCI/ADR-RES ovarian, 102% (inactive).
As to `O=[N+]([O-])c1cccc(N=Cc2ccccc2)c1`, the growth in the assay on SR leukemia is 88.4% (inactive); with RPMI-8226 leukemia it was 101% (inactive); in the assay with OVCAR-8 ovarian it was 93.1% (inactive); in the assay on OVCAR-5 ovarian, 107% (inactive); in the assay on OVCAR-4 ovarian, 111% (inactive); with SK-OV-3 ovarian, 106% (inactive). Further, the growth in the assay with IGROV1 ovarian was 114% (inactive); in the assay with OVCAR-3 ovarian, 122% (inactive); in the assay with HS 578T breast, 110% (inactive); with NCI/ADR-RES ovarian it was 108% (inactive).
With `COc1cc(Cl)ccc1C`, the growth in the assay on SR leukemia is 71.2% (inactive); in the assay on RPMI-8226 leukemia it was 105% (inactive); in the assay on OVCAR-8 ovarian, 87.5% (inactive); in the assay with OVCAR-5 ovarian, 71.1% (inactive); with OVCAR-4 ovarian it was 76.4% (inactive); with SK-OV-3 ovarian, 93.2% (inactive). In addition, the growth is 72.3% (inactive) in the assay with IGROV1 ovarian, 111% (inactive) in the assay with OVCAR-3 ovarian, 115% (inactive) in the assay with HS 578T breast and 97.4% (inactive) with NCI/ADR-RES ovarian.
For `O=C(NC(=O)c1ccc(F)c(Cl)c1)NC1CC1`, the growth in the assay on SR leukemia was 91.4% (inactive); with RPMI-8226 leukemia it was 98% (inactive) and 102% (inactive); in the assay on OVCAR-8 ovarian, 98.8% (inactive) and 103% (inactive); in the assay on OVCAR-5 ovarian, 109% (inactive) and 105% (inactive); in the assay on OVCAR-4 ovarian, 119% (inactive) and 93.4% (inactive); with SK-OV-3 ovarian, 114% (inactive) and 105% (inactive). Moreover, the growth in the assay with IGROV1 ovarian is 113% (inactive) and 109% (inactive); in the assay with OVCAR-3 ovarian, 104% (inactive) and 107% (inactive); in the assay on HS 578T breast, 102% (inactive) and 96.6% (inactive); with NCI/ADR-RES ovarian, 107% (inactive) and 103% (inactive).
For `O=C(c1ccncc1)c1c(Cc2ccccc2)ccc2ccccc12`, the growth with SR leukemia was 107% (inactive); with RPMI-8226 leukemia, 85.1% (inactive); in the assay with OVCAR-8 ovarian, 82.5% (inactive); in the assay on OVCAR-5 ovarian, 87.5% (inactive); in the assay with OVCAR-4 ovarian, 82.7% (inactive); in the assay on SK-OV-3 ovarian, 120% (inactive). Further, the growth with IGROV1 ovarian was 18% (inactive); in the assay with OVCAR-3 ovarian, 98% (inactive); with HS 578T breast, 95.3% (inactive); with NCI/ADR-RES ovarian, 88.2% (inactive).
For the molecule `CCCCOC1NC(=O)NC(=O)C1(F)C(=O)OCC` (centres undefined), the growth in the assay on SR leukemia is 37.9% (inactive); with RPMI-8226 leukemia it was 71.8% (inactive) and 53.1% (inactive); in the assay on OVCAR-8 ovarian it was 89.6% (inactive) and 66.6% (inactive); with OVCAR-5 ovarian, 96.5% (inactive) and 91.9% (inactive); in the assay on SK-OV-3 ovarian, 91.7% (inactive) and 81.6% (inactive); with IGROV1 ovarian, 103% (inactive) and 87.6% (inactive). Also, the growth in the assay on OVCAR-3 ovarian is 77.3% (inactive) and 65.7% (inactive); in the assay on HS 578T breast, 101% (inactive) and 115% (inactive); in the assay on NCI/ADR-RES ovarian it was 93.7% (inactive) and 77.1% (inactive).
Take `C(=N\OCCc1ccccc1)/c1ccccn1`: the growth was 96.5% (inactive) and 84.3% (inactive) in the assay on SR leukemia; 117% (inactive) and 98.3% (inactive) with RPMI-8226 leukemia; 108% (inactive) and 103% (inactive) in the assay on OVCAR-8 ovarian; 101% (inactive) and 102% (inactive) with OVCAR-5 ovarian; 114% (inactive) and 113% (inactive) in the assay on OVCAR-4 ovarian; 123% (inactive) with SK-OV-3 ovarian. In addition, the growth in the assay on IGROV1 ovarian is 111% (inactive); in the assay with OVCAR-3 ovarian, 105% (inactive) and 104% (inactive); in the assay on HS 578T breast, 117% (inactive) and 105% (inactive); in the assay with NCI/ADR-RES ovarian, 117% (inactive) and 104% (inactive).
For the molecule `CC(C)(C)OC(=O)c1ccc(NCc2cc(O)ccc2O)cc1`, the growth with SR leukemia is 3.5% (active); in the assay on RPMI-8226 leukemia, 1.66% (active); with OVCAR-8 ovarian, 17.2% (inactive); in the assay on OVCAR-5 ovarian, 106% (inactive); in the assay on OVCAR-4 ovarian, 12.3% (inactive); in the assay with SK-OV-3 ovarian, 44.6% (inactive). Moreover, the growth in the assay on IGROV1 ovarian was -14.3% (active); with OVCAR-3 ovarian, -83.8% (active); in the assay on HS 578T breast, 30.8% (inactive); in the assay on NCI/ADR-RES ovarian it was 23.1% (inactive).
